From PubChem BioAssay
NS1 inh: blocks influenza NS1 protein function | hit rate 0.4% among 270,000 | Potency, µM (highest dose often 46.1 µM), inactives show at the highest dose activity, positive = more growth; calls by dose curve; note: potency is the fitted concentration of half-maximal effect; actives are rising curves; nearly all actives have a fitted effect of over 50% in size
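S. cerevisiae expressing influenza A NS1, grown in glucose, washed, then diluted 1:100 into pH 6.0 -URA galactose medium with 23 nl compound. Growth recovery read as OD600; NS1-free strain serves as control.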
LmPK inh: inhibitors of Leishmania mexicana pyruvate kinase | purified LmPK, Kinase-Glo ATP luminescence, 1 h | Potency, µM (top dose mostly 57.5 µM), for the others: at the top dose activity change, negative = inhibition, usual class: inhibitors | hit rate 0.37% among 290,000; note: potency is the fitted concentration of half-maximal effect; % is set by controls: 0 for no effect and ±100 for the full control effect
Target sequence (Q27686 whole entry, looked up): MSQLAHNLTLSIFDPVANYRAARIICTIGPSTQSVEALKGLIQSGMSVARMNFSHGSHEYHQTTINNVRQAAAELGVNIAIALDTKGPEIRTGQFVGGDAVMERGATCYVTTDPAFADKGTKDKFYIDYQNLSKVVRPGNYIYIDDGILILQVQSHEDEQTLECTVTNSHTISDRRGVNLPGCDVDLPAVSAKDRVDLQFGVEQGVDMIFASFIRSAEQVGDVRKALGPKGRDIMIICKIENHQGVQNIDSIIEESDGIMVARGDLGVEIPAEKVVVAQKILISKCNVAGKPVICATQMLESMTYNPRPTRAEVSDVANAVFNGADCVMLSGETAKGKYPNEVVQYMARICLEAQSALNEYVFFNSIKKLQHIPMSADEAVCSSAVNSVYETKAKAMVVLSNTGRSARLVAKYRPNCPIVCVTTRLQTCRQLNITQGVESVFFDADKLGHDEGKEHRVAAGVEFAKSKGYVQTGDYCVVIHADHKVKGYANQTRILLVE
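Pyruvate kinase activity monitored as ATP production (luciferase luminescence). Conditions: 0.1 nM enzyme, 0.5 mM PEP, 0.1 mM ADP, 1 h, RT; normalized against uninhibited and no-enzyme wells.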
Cycloheximide cs: counter-screen hit for Shiga toxin inhibitors, cycloheximide; hit rate 12% among 300,000; cell reporter, cycloheximide protein synthesis inhibition counterscreen; max response, %; in the data active = max response mostly above about 13%, no sharp cut-off; inactive = mostly below about 14%; note: read at 38.3 µM for the half of the compounds with a filed dose; 0% is about no effect
Shiga inhibitor: inhibitors of Shiga toxin in Vero cells; Vero cells, Shiga toxin protein synthesis inhibition reporter; inhibition, % at 38.7 µM; hit rate 9.2% among 290,000; in the data active = inhibition mostly above about 28%, no sharp cut-off; inactive = mostly below about 43%; note: 0% is about no effect
FBPA Giardia inh: blocks Giardia fructose-bisphosphate aldolase activity. A8B2U2. purified Giardia FBPA. Potency, µM (doses to about 59.6 µM), for the others: top-dose activity, negative = inhibition, usual class: inhibitors. hit rate 0.71% among 290,000; note: potency is the fitted concentration of half-maximal effect; % is set by controls: 0 for no effect and ±100 for the full control effect; nearly all actives have a fitted effect of over 55% in size
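40 nM FBPA preincubated 10 min at RT with compound (up to 57.5 uM final), then substrate plus GAPDH/TPI/NAD/arsenate coupling and diaphorase/resazurin added. Fluorescence read after 20 min at RT, 525/598 nm.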
* marks the source's active call; other numbers are inactive results; i = inactive; u = inconclusive; x = not tested or not shown; + = active, no number; [ ] = another dose, or the depositor's remark. Most compounds without a hit are left out; they make up all but 14% or so of the library. Unless noted, calls come from the whole dose curve; as a rule, active = well fitted curve in the direction sought with a large enough effect; inconclusive = small, poorly fitted or top-dose-only effect, or another doubt; inactive = no such curve, though single readings can be large; an effect the other way counts as inactive or inconclusive.

SMILES	NS1 inh	LmPK inh	Cycloheximide cs	Shiga inhibitor	FBPA Giardia inh
O=c1[nH]c(CN2CCN(Cc3ccc4c(c3)OCO4)CC2)nc2ccccc12	7%	-4%	8.6*	-10	-11%
Cc1cc(N2CCN(c3ccc(F)cc3)CC2)nc2cc(O)ccc12	-12%	11%	-8	-2	5%
O=C(NCC1CCCO1)C(=O)c1c[nH]c2ccccc12 (stereo unspecified)	x	1%[11.5 µM]	27*	162*	2%
COc1cc(C(CC(=O)Nc2ccccn2)N2Cc3ccccc3C2=O)cc(OC)c1OC (stereo unspecified)	7%	-1%	-2	16	7%
COc1ccc(/C=C/C(=O)Nc2cccc(F)c2)cc1S(=O)(=O)N1CCOCC1	x	-3%	28*	52	-3%
Cc1ccc(C)c(N2CCN(c3cnn(-c4nc5ccccc5s4)c(=O)c3Cl)CC2)c1	-5%	-6%	64*	138*	6%
O=C(O)c1ccc(N=Cc2c(O)ccc3oc4c(c23)CCCC4)cc1	-52%	0%	17*	31	-7%
CCOC(=O)CCCCC1=CC2=CC(=O)C(C)(O)C(=O)C2=CO1 (stereo unspecified)	x	x	x	x	-12%[12.9 µM]
CN1CCN(c2ncncc2-c2ccccc2Cl)CC1	x	x	x	x	-8%
Cc1ccc(Nc2nc(C(=O)N3CCC(C(=O)NCc4ccccc4)CC3)cs2)cc1	-8%	-1%	19*	35*	6%
O=Nc1c(O)[nH]c2c(Cl)c(Cl)ccc12	x	x	-5	-3	5%
O=C(Nc1ccc([N+](=O)[O-])cn1)c1cccnc1	1%	-3%	-2	x	0%
CC(C)Oc1ccc(C(=O)/C(=C\c2cccs2)c2nc3ccccc3o2)cc1	21%	14%	38*	+	1%
COC(=O)c1ccc(COc2ccc(C)c(C)c2)o1	-9%	-3%	27*	98*	-4%
CC(C)(C)OC(=O)N[C@@H](Cc1ccccc1)C(=O)NCC1CCC(C(=O)N[C@@H](CC(=O)O)C(=O)O)CC1 (stereo partly specified)	9%	-4%	-5	-2	1%
Cc1cc(C=C2C(=O)CCCC2=O)c(C)n1-c1ccccc1	11%	4%	16*	10	-12%
Cc1cc(C)c(S(=O)(=O)N2CCCC(C(=O)NCc3ccccn3)C2)c(C)c1 (stereo unspecified)	3%	0%	-6	-2	12%
CCCN1CCC(=O)N(C(CSc2ccc(OC)cc2)CC(C)C)CC1 (stereo unspecified)	x	x	43*	53*	10%
CC1=CC(C)(C)NC(=S)N1c1ccc(C)cc1	-6%	-4%	-1	4	0%
O=C(O)[C@H](C1NCCS1)N1C(=O)c2ccccc2C1=O (stereo partly specified)	-4%	x	x	x	x
CCOCC(=O)Nc1cc(C(=O)Nc2ccc(F)cc2)ccc1Cl	-1%	-17%	29*	33*	-2%
COc1ccc(-c2ccc(SCC(=O)NC3CCCC3)nn2)cc1OC	11%	-6%	27*	52*	x
Cn1cc([N+](=O)[O-])c(C(=O)Nc2ccc(Br)cn2)n1	-9%	-3%	25*	52*	7%
Cc1cccc(-n2c(CNC(=O)Cc3ccccc3)n[nH]c2=S)c1	x	-2%	-2	-4	-19%
Cc1nc(NCCCn2ccnc2)c2oc3ccccc3c2n1	u	1%	16*	33	-13%
SMILES	NS1 inh	LmPK inh	Cycloheximide cs	Shiga inhibitor	FBPA Giardia inh
C=CCn1c(SCC(=O)N2CCCCC2)nc(O)cc1=O	10%	-2%	15	-18	16%
CCOc1ccc(-c2nnc(SCC(=O)N3CCCC3)o2)cc1	15%	4%	-1	2	2%
O=C(Nc1ccc2c(c1)OCCO2)c1cccs1	-10%	u	55*	47*	-4%
CCOC(=O)c1sc(=NC(=O)c2cc(OC)c(OC)c(OC)c2)n(C)c1C	u	9%	0	-12	1%
Cc1ccc(OCc2cc(C(=O)N3CCC(c4ccccc4Cl)C3)no2)cc1C (stereo unspecified)	28%	-3%	63*	73*	-7%
CC1=C(C(=O)Nc2ccccc2)C(c2ccccc2[N+](=O)[O-])NC(=O)N1 (stereo unspecified)	12%	-2%	17*	37	-18%
Cc1ccc(-c2c(C(=O)O)c3ccccc3[nH]c2=O)cc1	2%	1%	-6	-9	-3%
OCCN1CCN(CC(O)COc2ccc3ccccc3c2)CC1 (stereo unspecified)	-1%	-10%	4	16	5%
O=S1(=O)[C@H]2C[C@@H]3C=C[C@@]2(CN1Cc1ccc(F)cc1)O3	-13%	-7%	-1	7	-2%
Cc1cc(C)c2c(c1)SC1=NC(c3ccccc3)(C(F)(F)F)NC(=O)N12 (stereo unspecified)	-57%	0%	24*	36	3%
O=C1NC2=C(C(=O)CCC2)C(c2ccc([N+](=O)[O-])cc2)N1 (stereo unspecified)	-6%	-1%	-7	-3	11%
c1ccc2c(C3=NNC(=NC4CC4)SC3)c[nH]c2c1	1%	-25%	38*	17	-4%
CC(C)(C)c1ccc(C(=O)Nc2cccc(-n3cnnn3)c2)cc1	-82%	-13%	24*	34*	x
S=C(NCCc1ccccc1)NCCN1CCOCC1	2%	-2%	6.9*	16	-6%
COc1ccccc1-n1cnc2cc(NC(=O)c3ccco3)ccc21	-99%	5%	12	84	7%
O=[As](O)(O)c1ccc(N=Nc2ccc([As](=O)(O)O)cc2)cc1	0%	x	x	x	x
CCN1CCN(c2nc(N(C)c3ccccc3)nc(N)c2[N+](=O)[O-])CC1	3%	2%	1	-10	1%
Clc1ccc2c(N/N=C/c3cccnc3)ccnc2c1	x	-4%	17*	24	2%
N#Cc1ccc(CN2CCCC3(CCNCC3)C2)cc1	x	x	x	x	2%
O=C(CSc1nnc(-c2ccccc2)o1)Nc1ccccc1F	-16%	-1%	23*	6	-7%
CN(C)c1ccc(/C=C/c2nc3ccccc3s2)cc1	1%	-19%	-4	12	x
O=C(NN=C1C2CC3CC(C2)CC1C3)c1ccccc1O	-3%	1%	19*	38	u
O=C(COc1ccccc1)Nc1cccc(-c2nc3ccccc3[nH]2)c1	-57%	-14%	22*	39	-2%
O=C(CNC(=O)c1cccs1)OCc1ccc(Br)cc1	-31%	0%	-1	15	x
CCCOc1ccc(C(=O)NCc2ccco2)cc1	-63%	-1%	35*	74*	2%
CCOc1cc(/C=C(\C#N)C(N)=O)cc(CSc2ccccc2)c1O	x	x	-1	19	-6%
CC1CCCCN1C(=O)c1cc(-c2ccc3c(c2)OCO3)on1 (stereo unspecified)	-2%	1%	36*	89*	6%
CC(C)C[C@H](NC(=O)Nc1ccc2c(c1)OCCO2)C(=O)O	3%	3%	14	53	9%
Cc1[nH]c2ccccc2c1/C=N/NC(=O)c1cccc(F)c1	1%	0%	26*	62*	-10%
